Bioassay records: PubChem, several laboratories
AHR activator: AHR activators, primary screen, cell-based, luminescence, luciferase reporter, human | Aryl hydrocarbon receptor (Homo sapiens), P35869 | AHR-responsive luciferase reporter cells | activation, % at 5 µM | actives 2.5% (n = 320,000); in the data active means activation above about 47%
SENP8 block-1: human SENP8 protease inhibitors, primary screen, biochemical, fluorescence, Nedd8 protein substrate, uHTS | Sentrin-specific protease 8 (Homo sapiens), Q96LD8 | actives 0.64% (n = 360,000) | inhibition, % at 20 µM | recombinant SENP8; in the data active means inhibition mostly above about 40%, no sharp cut-off; inactive means mostly below about 27%
Target sequence (Q96LD8 whole entry, looked up): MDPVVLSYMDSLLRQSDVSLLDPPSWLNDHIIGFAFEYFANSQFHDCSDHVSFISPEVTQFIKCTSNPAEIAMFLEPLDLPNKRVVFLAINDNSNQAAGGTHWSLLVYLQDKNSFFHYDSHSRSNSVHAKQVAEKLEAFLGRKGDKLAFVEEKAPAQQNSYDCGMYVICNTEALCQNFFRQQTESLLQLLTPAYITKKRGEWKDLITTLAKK
SENP8 block-2: SENP8 protease inhibitors, primary screen, biochemical, luminescence. Sentrin-specific protease 8 (Homo sapiens), Q96LD8. purified SENP8, Z-RLRGG-aminoluciferin cleavage. inhibition, % at 10 µM. actives 1.2% (n = 330,000); in the data active means inhibition above about 50%
EBI2 antag: EBI2 receptor antagonists, beta-arrestin recruitment, primary screen, cell-based, luminescence, 7a,25-OHC stimulation, uHTS; AID 651636, 2012; 7a,25-OHC stimulated; actives 0.81% (n = 360,000); inhibition, % at 5 µM; in the data active means inhibition above about 38%;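 further: enzyme fragment complementation signal reports receptor beta-arrestin coupling in cells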
Target sequence (P32249 whole entry, looked up, the tested form may be a part): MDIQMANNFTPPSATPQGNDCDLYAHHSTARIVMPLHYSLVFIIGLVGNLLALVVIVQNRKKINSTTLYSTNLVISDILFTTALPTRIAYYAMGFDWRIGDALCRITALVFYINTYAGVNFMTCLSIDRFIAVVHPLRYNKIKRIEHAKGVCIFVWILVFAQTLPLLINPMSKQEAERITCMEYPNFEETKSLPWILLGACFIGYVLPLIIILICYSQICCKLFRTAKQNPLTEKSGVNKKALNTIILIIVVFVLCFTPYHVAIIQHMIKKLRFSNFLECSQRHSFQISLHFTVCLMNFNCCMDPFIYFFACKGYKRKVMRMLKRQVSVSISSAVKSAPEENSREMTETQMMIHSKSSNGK
SENP7 block: SENP7 protease inhibitors, primary screen, biochemical, luminescence, uHTS. recombinant SENP7, Z-RLRGG-aminoluciferin luminescence, 40 min. AID 434973, 2010. Sentrin-specific protease 7 (Homo sapiens), Q9BQF6. actives 1.5% (n = 330,000). inhibition, % at 5 µM;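 active means inhibition above about 50% at the single test dose, limit read from the data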
SENP6 block: SENP6 protease inhibitors, primary screen, biochemical, luminescence, uHTS | Recombinant SENP6 catalytic domain, aminoluciferin luminescence | inhibition, % at 10 µM | actives 1.8% (n = 330,000) | AID 2599, 2010;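 active means inhibition above about 50% at the single tested dose, limit read from the data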
EBI2 conf: EBI2 antagonist hit retest, beta-arrestin, confirmation, cell-based, single concentration, luminescence, 7a,25-OHC stimulation. shares compounds with EBI2 antag. 7a,25-OHC antagonism. inhibition, % at 5 µM. actives 29% (n = 2,400). AID 651997, 2013;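 active means inhibition of at least 50%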
EBI2 ag: EBI2 agonist activity of antagonist hits, confirmation, counter-screen for EBI2 antagonist project, cell-based, single concentration, agonist mode, luminescence. shares compounds with EBI2 antag. EBI2-expressing cells, 60 min; 0% vehicle, 100% 7α,25-dihydroxycholesterol control. activation, % at 5 µM. 2,400 tested, under 10 active. AID 652000, 2013;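 active means activation of at least 50%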
bGal counter: E. coli beta-galactosidase enzyme inhibition, confirmation, counter-screen for EBI2 antagonist project, biochemical, luminescence, single concentration; purified beta-galactosidase, luminescent Galacton Star, 15 min; shares compounds with EBI2 antag; actives 1% (n = 2,400); AID 652176, 2013; inhibition, % at 5 µM;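 active means replicate-average signal at least 3 plate SD below neutral wells, shown as high inhibition, flagging enzyme-inhibiting false positives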;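 further: higher means stronger loss of beta-gal luminescence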
Numbers stand for hits; n = inactive; x = not tested or not shown. In the library only some 5% were active in any assay of this set; here they are far more common.

SMILES	AHR activator	SENP8 block-1	SENP8 block-2	EBI2 antag	SENP7 block	SENP6 block	EBI2 conf	EBI2 ag	bGal counter
CCOC(=O)N1CCN(C(=O)c2ccc(Cl)c(NC(=O)c3cccs3)c2)CC1	n	n	n	n	n	n	x	x	x
COCCNC(=O)C(=O)N/N=C/c1cccs1	n	n	n	n	n	n	x	x	x
CCOC(=O)C1=C(C)Nc2sc(C(=O)c3ccc(F)cc3)c(N)c2C1c1ccc(C(=O)OC)cc1 (stereo unspecified)	n	n	n	37	n	n	n	n	n
O=C1NC[C@H](Cc2ccccc2)N(C[C@H]2CCCN2C[C@H](Cc2ccc(O)cc2)N2C[C@H](Cc3ccc(O)cc3)N(CC3CCCCCC3)C(=O)C2=O)C1=O	x	n	x	n	x	x	x	x	x
COc1ccc(NC(=O)C2(C)CCN2Cc2cccc(OC)c2OC)cc1OC (stereo unspecified)	x	n	x	n	x	x	x	x	x
CCn1c(SCC(=O)Nc2ccc(C(C)=O)cc2)nc2c([nH]c3ccccc32)c1=O	n	n	n	n	n	n	x	x	x
O=C(N/N=C/c1cn(-c2ccccc2)nc1-c1cccnc1)c1cccnc1	n	n	n	n	n	n	x	x	x
CCOc1ccc(S(=O)(=O)NCCC(=O)NCC(c2ccc(OC)cc2)N2CCCC2)cc1 (stereo unspecified)	n	n	n	n	n	n	x	x	x
CCOC(=O)c1c(-c2ccc(C)o2)csc1NC(=O)COC(=O)c1cccs1	n	n	n	n	n	n	x	x	x
COc1cc(-c2nc(-c3ccccc3)c(-c3cccs3)[nH]2)cc(OC)c1OC	70	n	n	45	n	n	n	n	n
CC(C)CN1C(=O)NC(NS(=O)(=O)c2ccc(N)cc2)(C(F)(F)F)C1=O (stereo unspecified)	n	n	n	n	n	n	x	x	x
COC(OC)C1(CCc2ccccc2)NC(=O)NC1=O (stereo unspecified)	x	n	x	n	x	x	x	x	x
Nc1nc(CSc2n[nH]c(-c3ccccc3)n2)nc(Nc2ccccc2)n1	n	n	n	n	n	n	x	x	x
COc1ccc(Cn2c(=O)c3cccnc3n(Cc3ccc([N+](=O)[O-])cc3)c2=O)cc1	n	n	n	47	n	n	n	n	n
CC(C)(C)C(C(=O)NCc1ccccc1)N1CCN(C(=O)C2CCCO2)CC1 (stereo unspecified)	x	n	x	n	x	x	x	x	x
CCc1ccc(OCC(=O)NNC(=O)CSc2ncnc3sc(C)c(C)c23)cc1	n	n	n	70	n	n	n	n	n
COc1ccc(CCC(=O)N2CCN(S(=O)(=O)c3cccc(Cl)c3)CC2)cc1	n	n	n	72	n	n	n	n	n
COc1ccc(OCCCC(=O)N2CCN(S(=O)(=O)c3cccc(F)c3)CC2)cc1	n	n	n	58	n	n	n	n	n
C=CCC1(CC=C)CCCN1C(=O)C1CCC(=O)N(CCc2ccc(Cl)cc2)C1 (stereo unspecified)	n	n	n	79	n	n	n	n	n
COc1ccc(OCC(=O)N2CCN(c3cccc(Cl)c3)CC2)cc1	n	n	n	86	n	n	71	n	n
CCOc1ccc(CC(=O)Nc2nccs2)cc1OCC	n	n	n	n	n	n	x	x	x
CCOCc1nnc(NC(=O)C2CC(=O)N(C3CCCC3)C2)s1 (stereo unspecified)	n	n	n	n	n	n	x	x	x
COc1ccc(N=C2C(=Nc3ccc(OC)cc3)N(c3ccc(OC)cc3)C(=S)N2c2ccccc2)cc1	n	n	n	64	n	n	n	n	n
O=C(Nc1nc2ccc(Cl)cc2s1)C1CCCO1 (stereo unspecified)	n	n	n	n	n	n	x	x	x
CC(C)n1c(O)c(N=NC(=O)Cc2csc(N3CCOCC3)n2)c2ccccc21	n	n	n	n	n	n	x	x	x
SMILES	AHR activator	SENP8 block-1	SENP8 block-2	EBI2 antag	SENP7 block	SENP6 block	EBI2 conf	EBI2 ag	bGal counter
Cc1ccc(NC(=O)c2ccc(S(=O)(=O)N3CCCCC3)cc2)cc1	n	n	n	45	n	n	n	n	n
CCn1c(SCC(=O)NCCc2ccc(Cl)cc2)nnc1-c1cccs1	n	n	n	64	n	n	n	n	n
CCOC(=O)C1=CCN(S(=O)(=O)c2ccccc2Cl)C1c1cccc(C)c1 (stereo unspecified)	x	n	x	40	x	x	n	n	n
CCOc1ccc(S(=O)(=O)N(C)c2ccc(OCC(=O)NCCc3ccc(OC)cc3)cc2)cc1	n	n	n	55	n	n	n	n	n
CC(C)C1CCN(C(=O)C2CCC(=O)N(CCc3ccc(Cl)cc3)C2)CC1 (stereo unspecified)	n	n	n	79	n	n	50	n	n
Cc1ccc(CNC(=S)Nc2ccc3c(c2)c(=O)n(C)n3Cc2cccc(C(F)(F)F)c2)cc1	x	n	x	n	x	x	x	x	x
C=CCN1C(=O)NC(c2ccccc2)(C(F)(F)F)S/C1=C(\C#N)c1nnc(N2CCOCC2)n1-c1ccccc1 (stereo unspecified)	n	n	n	53	n	n	53	n	n
O=C(O)c1ccc(N/N=C/c2ccc(-c3ccc(Cl)cc3Cl)o2)cc1	n	n	n	n	n	n	x	x	x
CCC/C(C)=N/NC(=O)c1ccccc1O	n	n	n	n	n	n	x	x	x
Cc1ccsc1C1Nc2ccc3ncccc3c2C2=C1C(=O)CC(C)(C)C2 (stereo unspecified)	n	n	n	94	n	n	76	n	n
COc1ccc(OCC(=O)N2CCN(c3cccc(C(F)(F)F)c3)CC2)cc1	n	n	n	70	n	n	51	n	n
CCN1C(=O)N[C@@H](CCc2ccccc2)[C@H](C(=O)OC)[C@H]1C	n	n	n	n	n	n	x	x	x
CC(=O)Nc1ccc(Nc2cc(C)nc3c(-c4ccc(Cl)cc4)c(C)nn23)cc1	n	n	n	46	n	n	n	n	n
Cc1cccc(OCCNc2cc(N3CCOCC3)ccc2[N+](=O)[O-])c1	n	n	n	64	n	n	n	n	n
COc1cc2c(cc1OC)C(Cc1ccc(O)c(Oc3ccc(C[C@H]4c5cc(OC)c(OC)cc5CCN4C)cc3)c1)N(C)CC2 (stereo partly specified)	n	x	n	x	n	n	x	x	x
CCOC(=O)C1CCN(Cc2ccccc2C(F)(F)F)CC1	n	n	n	n	n	n	x	x	x
